FLuc modulator = firefly luciferase modulation, counter-screen for miR-21 project; hit rate 6.9% among 360,000; Potency, µM (titrated, usually from 57.5 µM), actives largely listed as inhibitors; AID 588342; P08659; purified FLuc, Km substrates, luminescence inhibition; also: nearly all actives have a fitted effect of over 55% in size
Target sequence (P08659 whole entry, looked up): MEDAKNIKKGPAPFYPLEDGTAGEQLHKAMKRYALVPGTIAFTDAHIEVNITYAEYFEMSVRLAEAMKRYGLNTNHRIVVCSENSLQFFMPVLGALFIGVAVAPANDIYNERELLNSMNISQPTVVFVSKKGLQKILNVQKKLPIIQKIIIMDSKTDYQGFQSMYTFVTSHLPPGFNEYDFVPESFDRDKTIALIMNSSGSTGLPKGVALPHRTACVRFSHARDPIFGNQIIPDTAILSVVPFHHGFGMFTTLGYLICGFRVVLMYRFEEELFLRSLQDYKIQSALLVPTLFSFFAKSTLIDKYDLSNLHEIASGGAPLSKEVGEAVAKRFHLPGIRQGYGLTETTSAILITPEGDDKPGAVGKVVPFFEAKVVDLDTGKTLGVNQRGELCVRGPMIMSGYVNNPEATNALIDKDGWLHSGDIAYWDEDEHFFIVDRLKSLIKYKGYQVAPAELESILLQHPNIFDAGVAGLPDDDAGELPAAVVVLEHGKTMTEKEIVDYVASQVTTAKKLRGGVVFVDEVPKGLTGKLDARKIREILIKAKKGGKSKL
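Biochemical qHTS of compounds, final roughly 60 µM downward over six points, against 10 nM purified firefly luciferase using Km concentrations of substrates (10 uM D-luciferin, 10 uM ATP) in Tris acetate pH 7.5 buffer; luminescence output.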
ELG1 genotoxic = induces genotoxicity in HEK293T cells with luciferase-tagged ELG1 | hit rate 1.3% among 330,000 | AID 504466 | Potency, µM (top dose mostly 46 µM), hits mostly activators | HEK293T ELG1-luciferase reporter, luminescence, 16 h; also: nearly all actives have a fitted effect of over 60% in size
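Screening used a luciferase reporter fused to human ELG1 in HEK293T cells. Luminescence was read on a CCD plate imager after 16 hr exposure and 30 min ONE-Glo incubation.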
SMN2 splice enh = SMN2 splice variant enhancement. HEK293 SMN2-luciferase splicing reporter, luminescence, 30-36 h. Potency, µM (highest dose often 46.1 µM), usual class: activators. hit rate 2.8% among 210,000; also: nearly all actives have a fitted effect of over 55% in size
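qHTS luciferase splicing reporter: luminescence rises when SMN2 exon 7 is included in transfected HEK293 cells. Compound exposure lasted 30-36 h at 37C, with 4.5 mM final sodium butyrate as control, followed by a ONE-Glo read.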
Rab9 promoter act = activators of Rab9 promoter; AID 485297; hit rate 2.8% among 320,000; Potency, µM (doses to about 9.22 µM), most hits filed as activators; Huh7 Rab9 promoter-luciferase reporter, luminescence, 24 h; also: nearly all actives have a fitted effect of over 60% in size
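Cells were plated at 1500 per well in reduced-serum medium with 10% FBS and left 2 h. Compound in DMSO was then added for 24 h at 37 °C. Reporter signal was read by luminescence after 10 min with luciferase detection reagent.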
NPC1 prom act = NPC1 promoter activation; Potency, µM (titrated, usually from 9.22 µM), most hits filed as activators; hit rate 2.4% among 320,000; AID 485313; Huh7 NPC1 promoter luciferase reporter, 24 h; also: nearly all actives have a fitted effect of over 60% in size
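Stably transfected Huh7 (NPC1 promoter→luciferase), 1500 cells/well in Opti-MEM + 10% FBS, 2 h settle, then compound 24 h at 37 °C. Luminescence after 10 min with Amplite reagent.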
ELG1 repair inh = ELG1-dependent DNA repair inhibition | AID 504467 | Potency, µM (highest dose often 46.1 µM), usual class: inhibitors | hit rate 2.3% among 330,000 | HEK293T ELG1-luciferase reporter, luminescence, 16 h; DNA damage induced by 5-fluorouridine; also: nearly all actives have a fitted effect of over 55% in size
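Overnight (16 hr) co-exposure of 2,000 cells/well to 5-fluorouridine and compound at 37 °C preceded detection. Luciferase was quantified via ONE-Glo luminescence; loss of signal denotes inhibition.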
Numbers stand for hits; . = inactive; ? = inconclusive; / = no result given; [ ] = dose if it differs, or a comment. Compounds with a hit are over-represented: about 9.4% of the library has one in this group of screens. Calls follow the shape of the dose curve; as a rule, active = well fitted curve in the direction sought with a large enough effect; inconclusive = small, poorly fitted or top-dose-only effect, or another doubt; inactive = no such curve, though single readings can be large; an effect the other way counts as inactive or inconclusive.

SMILES	FLuc modulator	ELG1 genotoxic	SMN2 splice enh	Rab9 promoter act	NPC1 prom act	ELG1 repair inh
Cc1nnc(SCC(=O)c2ccc(C(C)C)cc2)s1	9.53µM	.	.	?	.	?
CC1CCCCN1C(=O)COC(=O)CNC(=O)c1sc2ccccc2c1Cl (stereo unspecified)	?	.	/	.	.	.
O=c1c2ccccc2nc(-c2ccc(Cl)cc2)n1CCCCOc1ccc(F)cc1	.	/	.	/	/	/
Cc1[nH]c2ccccc2c1SCC(=O)N1CCCCC1	.	.	.	.	.	.
Cc1ccc(NC(=O)C2OCCc3ccccc32)cc1Cl (stereo unspecified)	24µM	.	.	.	.	.
O=C(Cc1ccc(S(=O)(=O)N2CCOCC2)s1)Nc1cc(C(F)(F)F)ccc1N1CCCC1	.	.	/	.	.	?
CN(C)S(=O)(=O)c1ccc(C(=O)Nc2nnc(-c3ccco3)o2)cc1	.	.	.	.	.	?
Cc1cccc(-c2noc(CCC(=O)NCc3ccco3)n2)c1	.	.	.	.	.	.
CCCNC(=O)c1ccc(N2CCC3(CC2)CC(c2ccccc2)=NO3)c(NC(=O)c2ccccc2)c1	.	.	/	.	.	6.51µM
Clc1ccccc1-c1nc(-c2ccccc2)n[nH]1	6.75µM	?	?	2.82µM	3.16µM	?
Cc1ccc(O)c(NC(=O)c2cc(-c3ccccc3O)no2)c1	.	/	/	/	/	/
Brc1ccc(-c2cnc(-c3cccs3)o2)cc1	5.36µM	?	?	3.98µM	?	?
CC(=O)Nc1cccc(NC(=O)c2ccc(C(=O)Nc3cccc(NC(C)=O)c3)nc2)c1	3.79µM	.	.	.	.	?
O=[N+]([O-])c1ccc(N/N=C/c2ccccc2)c(F)c1	10.7µM	?	22.4µM	?	?	?
CCCCNc1c(-c2ccc(SC(C)CC)cc2)nc2ccccn12 (stereo unspecified)	1.3µM	.	/	3.5µM	3.5µM	?
COc1ccc(NC(=O)Cn2cnc3c(nc4n3CCCCC4)c2=O)c(OC)c1	.	/	/	/	/	/
Cc1ccc(-n2nc3ccc(NC(=S)NC(=O)/C=C/c4ccco4)cc3n2)cc1	.	?	?	.	.	?
O=C1CC(c2ccc(F)cc2)Cc2nc(N3CCc4ccccc43)ncc21 (stereo unspecified)	.	.	.	.	.	.
O=C(Nc1ccccc1-c1ccccc1)c1cnccn1	?	.	.	.	.	?
Cc1c([N+](=O)[O-])c(C(=O)Nc2ccc3c(c2)OCCO3)nn1C	?	12µM	13µM	?	?	?
COc1cc(-c2[nH]ncc2CN2CCSCC2)cc(OC)c1OC	.	18µM	/	.	.	?
O=C(c1ccc2c(c1)OCO2)N1CCCC1	.	.	.	.	.	.
CCn1cnc2cc(NCc3ccc(Cl)cc3)ccc21	11µM	?	/	2.5µM	2.8µM	?
COc1cc(C2Nc3cc(Cl)c(S(N)(=O)=O)cc3S(=O)(=O)N2)cc(OC)c1OC (stereo unspecified)	.	.	.	.	.	.
COc1ccc2cc(CCNC(=O)C(C)C)c(=O)[nH]c2c1	.	.	.	.	.	?
SMILES	FLuc modulator	ELG1 genotoxic	SMN2 splice enh	Rab9 promoter act	NPC1 prom act	ELG1 repair inh
Cc1cc(C)n(-c2nc(N(c3ccccc3)c3ccccc3)nc(-n3nc(C)cc3C)n2)n1	.	.	.	.	.	26µM
COc1cccc(C(=O)Nc2ccc3c(c2)C(=O)N(CCC(=O)O)C3=O)c1	17µM	.	.	.	.	.
O=C(O)/C=C/c1cn(-c2ccccc2)nc1-c1cc2ccccc2o1	15µM	.	/	.	.	.
CCOC(=O)c1c(C)[nH]c(CCC(=O)Nc2ccccc2C(=O)OC)c1C	.	/	/	/	/	/
Cc1ccc(NC(=O)c2nnn(CC(=O)Nc3ccc(C)c(Cl)c3)c2N)c(C)c1	.	/	/	/	/	/
CCOc1cc(CN2CCN(C(=O)c3cccc4ccccc34)CC2)ccc1OC	.	.	/	.	.	15µM
COc1cc(OC)cc(C(=O)N[C@H](C(=O)Nc2nc(-c3ccc(OC)c(OC)c3)cs2)C(C)C)c1	.	.	/	.	.	21µM
Cc1ccc(OC(=O)c2ccc3c(=O)n4c(nc3c2)CCC4)cc1	6µM	.	/	.	.	.
CCc1ccc(OCC(=O)Nc2ccc(Cl)c(-c3nc4ncccc4o3)c2)cc1	.	/	.	/	/	/
O=C(O)c1c(Cl)c(Cl)c(Cl)c(Cl)c1C(=O)Nc1ccc2cn[nH]c2c1	/	/	.[9.22 µM]	/	/	/
COc1cccc(NC(=O)CCC2CCN(C(=O)c3scnc3C)CC2)c1	.	.	/	.	.	.
Cc1ccc(C(=O)N2CCN(c3ccccc3)CC2)cc1S(=O)(=O)N1CCCC1	.	.	.	.	.	16.4µM
CC(=O)Nc1ccc2[nH]ccc2c1	.	.	/	.	.	.
CC(C)c1ccc(OCC(=O)Nc2ccncc2)cc1	5.4µM	.	/	.	.	.
CC(C)CCNC(=O)c1ccc(Cl)c(NC(=O)Cc2ccccc2)c1	.	.	.	.	.	.
O=C(CCC(=O)N1CCN(c2ccc(F)cc2)CC1)N1CCN(c2ccc(F)cc2)CC1	.	.	/	.	.	?
COc1ccccc1N1CCN(C2=Nc3cccc4cccc2c34)CC1	3.4µM	.	/	?	?	?
Nc1nc(-c2ccccn2)nc(N)c1Cc1ccccc1F	15.1µM	.	.	?	?	?
Cc1ccc(C(=O)N/N=C\c2ccccn2)cn1	19µM	.	/	.	.	.
C[N@@+]1(CC[N@@+]2(C)CCC[C@H]2c2cccnc2)CCC[C@@H]1c1cccnc1	/	/	.[9.22 µM]	/	/	/
CCc1ccc(NC(=O)c2ccc3c(O)c(S(=O)(=O)c4ccc(Cl)cc4)c(=O)[nH]c3c2)cc1	7.6µM	/	/	/	/	/
COC(=O)c1c(N)sc(Cc2ccccc2)c1C	.	.	/	.	.	.
COc1ccc(C(=O)Nc2ccccc2C(=O)OCc2cc(=O)n3c4c(sc3n2)CCCC4)cc1	.	/	/	/	/	/
COc1cc(-c2nc3cnccn3c2Nc2ccc(C)cc2)ccc1O	.	13µM	18µM	.	.	?
O=C(/C=C/Nc1ccc(Nc2ccccc2)cc1)c1cccs1	4.3µM	?	/	2µM	4µM	?
COc1ccccc1C(=O)CSc1ccccn1	17µM	?	.	?	.	?
C/C(=N\NC(=O)c1ccc(Br)cc1)C1C(=O)c2ccccc2C1=O	?	.	.	.	.	.
S=C(NCc1ccccc1)Nc1cccc2cnccc12	.	.	/	.	.	2.1µM
COc1ccc(-n2c(C)cc(/C=C3\SC(=O)NC3=O)c2C)cc1	12µM	?	/	?	?	?

Bioassay records (PubChem)
